About 410 targets per protein were measured; listed, in parts, are those with the strongest signals and a random draw of the rest.
What was measured:
Assay in all cases: glycan array binding signal (z-score within array); higher = stronger binding
Conditions in all cases: glycan notation: IUPAC condensed, linker removed
[1] = molecular target: GalNAc(a1-3)GalNAc
Method in brief: (§1)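 From the Consortium for Functional Glycomics database, 3228 arrays were curated, keeping only those whose protein sequence was available. Binding is given as a within-array Z-score averaged across arrays sharing a protein sequence and across linkers. Negative Z-scores can be read as non-binding.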

[2] = molecular target: GalNAc6S(b1-4)GlcNAc
Method in brief: as §1

[3] = molecular target: Glc(b1-6)Glc
Method in brief: as §1

[4] = molecular target: GlcNAc(a1-3)Gal(b1-4)GlcNAc
Method in brief: as §1

[5] = molecular target: GlcNAc(a1-4)Gal(b1-4)GlcNAc(b1-3)Gal(b1-4)GlcNAc(b1-3)Gal(b1-4)GlcNAc
Method in brief: as §1

[6] = molecular target: GlcNAc(a1-4)Gal(b1-4)GlcNAc(b1-3)Gal(b1-4)[Fuc(a1-3)]GlcNAc(b1-3)Gal(b1-4)[Fuc(a1-3)]GlcNAc
Method in brief: as §1

[7] = molecular target: GlcNAc(b1-2)Man(a1-3)[GlcNAc(b1-2)Man(a1-6)]Man(b1-4)GlcNAc(b1-4)GlcNAc
Method in brief: as §1

[8] = molecular target: GlcNAc(b1-3)Gal(b1-4)GlcNAc(b1-3)Gal(b1-4)GlcNAc(b1-3)Gal(b1-4)GlcNAc(b1-2)Man(a1-3)[GlcNAc(b1-3)Gal(b1-4)GlcNAc(b1-3)Gal(b1-4)GlcNAc(b1-3)Gal(b1-4)GlcNAc(b1-2)Man(a1-6)]Man(b1-4)GlcNAc(b1-4)GlcNAc
Method in brief: as §1

[9] = molecular target: GlcNAc(b1-3)Gal(b1-4)GlcNAc(b1-3)Gal(b1-4)GlcNAc(b1-3)Gal(b1-4)GlcNAc(b1-3)Gal(b1-4)GlcNAc(b1-2)[GlcNAc(b1-3)Gal(b1-4)GlcNAc(b1-3)Gal(b1-4)GlcNAc(b1-3)Gal(b1-4)GlcNAc(b1-3)Gal(b1-4)GlcNAc(b1-6)]Man(a1-6)[GlcNAc(b1-3)Gal(b1-4)GlcNAc(b1-3)Gal(b1-4)GlcNAc(b1-3)Gal(b1-4)GlcNAc(b1-3)Gal(b1-4)GlcNAc(b1-2)Man(a1-3)]Man(b1-4)GlcNAc(b1-4)[Fuc(a1-6)]GlcNAc
Method in brief: as §1

[10] = molecular target: GlcNAc(b1-3)Gal(b1-4)GlcNAc(b1-3)[GlcNAc(b1-3)Gal(b1-4)GlcNAc(b1-3)]GalNAc
Method in brief: as §1

[11] = molecular target: Kdn(a2-3)Gal(b1-3)GlcNAc
Method in brief: as §1

[12] = molecular target: Kdn(a2-3)Gal(b1-4)GlcNAc
Method in brief: as §1

[13] = molecular target: Man(a1-3)[Man(a1-6)]Man(a1-6)[Man(a1-3)]Man(b1-4)GlcNAc(b1-4)GlcNAc
Method in brief: as §1

[14] = molecular target: Neu5Ac(a2-3)Gal(b1-3)GlcNAc(b1-6)GalNAc
Method in brief: as §1

[15] = molecular target: Neu5Ac(a2-3)Gal(b1-3)[Fuc(a1-4)]GlcNAc
Method in brief: as §1

[16] = molecular target: Neu5Ac(a2-3)Gal(b1-4)[Fuc(a1-3)]GlcNAc
Method in brief: as §1

[17] = molecular target: Neu5Ac(a2-3)Gal(b1-4)[Fuc(a1-3)]GlcNAc(b1-3)Gal(b1-4)GlcNAc
Method in brief: as §1

[18] = molecular target: Neu5Ac(a2-6)Gal(b1-4)GlcNAc(b1-2)Man(a1-3)[GlcNAc(b1-4)][Neu5Ac(a2-6)Gal(b1-4)GlcNAc(b1-2)Man(a1-6)]Man(b1-4)GlcNAc(b1-4)GlcNAc
Method in brief: as §1

[19] = molecular target: Neu5Ac(a2-6)Gal(b1-4)GlcNAc(b1-2)Man(a1-3)[Man(a1-6)]Man(b1-4)GlcNAc(b1-4)GlcNAc
Method in brief: as §1

[20] = molecular target: Neu5Ac(a2-6)Gal(b1-4)GlcNAc(b1-2)Man(a1-6)Man(b1-4)GlcNAc(b1-4)GlcNAc
Method in brief: as §1

[21] = molecular target: Neu5Ac(a2-6)Gal(b1-4)GlcNAc(b1-2)[Neu5Ac(a2-6)Gal(b1-4)GlcNAc(b1-4)]Man(a1-3)[GlcNAc(b1-4)][Neu5Ac(a2-6)Gal(b1-4)GlcNAc(b1-2)[Neu5Ac(a2-6)Gal(b1-4)GlcNAc(b1-6)]Man(a1-6)]Man(b1-4)GlcNAc(b1-4)GlcNAc
Method in brief: as §1

[22] = molecular target: Neu5Ac(a2-6)Gal(b1-4)GlcNAc(b1-2)[Neu5Ac(a2-6)Gal(b1-4)GlcNAc(b1-4)]Man(a1-3)[GlcNAc(b1-4)][Neu5Ac(a2-6)Gal(b1-4)GlcNAc(b1-4)Man(a1-6)]Man(b1-4)GlcNAc(b1-4)GlcNAc
Method in brief: as §1

[23] = molecular target: Neu5Ac(a2-6)GlcNAc(b1-4)GlcNAc(b1-4)GlcNAc
Method in brief: as §1

[24] = molecular target: Neu5Ac(a2-8)Neu5Ac(a2-3)[GalNAc(b1-4)]Gal(b1-4)Glc
Method in brief: as §1

[25] = molecular target: Neu5Ac9Ac(a2-3)Gal(b1-3)GlcNAc
Method in brief: as §1

[26] = molecular target: Neu5Gc(a2-3)Gal(b1-3)GlcNAc
Method in brief: as §1

B1: MXA PilAct-eGFP (Myxococcus xanthus), Q59589 (protein)
chain: MRVSRFNPRNRGFTLIELMIVVAIIGILAAIAIPNFIKFQARSKQSEAKTNLKALYTAQKSFFSEKDRYSDFANEIGFAPERGNRYGYRVSAAAGDCEVRNAADLPVPAAGVPCISNDSFRFGANSAIDDPTPVVARFVPQGAAGWNTTLGVQPTIADCPNCNFFAGARGNADNEATFDDWVIAGFEGSGQVGPCSEAGNVASGTPYNTRNDVACDGAAQ
glycan array binding signal (z-score) [1]: -1.12 | glycan array binding signal (z-score) [2]: 0.26 | glycan array binding signal (z-score) [3]: 1.37 | glycan array binding signal (z-score) [4]: -0.245 | glycan array binding signal (z-score) [5]: 0.596 | glycan array binding signal (z-score) [6]: 1.45 | glycan array binding signal (z-score) [7]: 0.002 | glycan array binding signal (z-score) [8]: 3.99 | glycan array binding signal (z-score) [9]: 3.85 | glycan array binding signal (z-score) [10]: -0.168 | glycan array binding signal (z-score) [11]: 0.462 | glycan array binding signal (z-score) [12]: -0.846 | glycan array binding signal (z-score) [13]: -0.784 | glycan array binding signal (z-score) [14]: -0.507 | glycan array binding signal (z-score) [15]: -0.236 | glycan array binding signal (z-score) [16]: -0.025 | glycan array binding signal (z-score) [17]: -0.9 | glycan array binding signal (z-score) [18]: -1.03 | glycan array binding signal (z-score) [19]: 3.09 | glycan array binding signal (z-score) [20]: 2.91 | glycan array binding signal (z-score) [21]: -0.369 | glycan array binding signal (z-score) [22]: -0.544 | glycan array binding signal (z-score) [23]: -0.645 | glycan array binding signal (z-score) [24]: 3.6 | glycan array binding signal (z-score) [25]: 4.29 | glycan array binding signal (z-score) [26]: 0.057

— the supplement of paper PMC8728848
